Measurements published in PubChem BioAssay (NCATS).
Results filed as inconclusive are left out. The source made the active and inactive calls. Unless noted, the call rests on the fitted dose curve; in most records, active means well fitted curve in the direction sought with a large enough effect; inconclusive means small, poorly fitted or top-dose-only effect, or another doubt; inactive means no such curve, though single readings can be large; an effect the other way counts as inactive or inconclusive.

Columns and labels:
[1] = Cell Viability - BJ (AID 421; calls by dose curve;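 further: potency means the concentration at half of the fitted maximal effect; cells exposed to compound for 40 hours at 37 °C before readout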); conditions: BJ fibroblast viability, qHTS
In short: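 Cytotoxicity in human BJ foreskin fibroblasts is scored as loss of cellular ATP after a 40-hour exposure, measured by luciferase luminescence. Controls are DMSO and 100 uM tamoxifen.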

[2] = Cell Viability - Jurkat (AID 426;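 active means dose-dependent loss of cell ATP signal giving a full or clear fitted curve, ranked by lower potency value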;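 further: potency means the concentration at half of the fitted maximal effect; cells exposed to compound for 40 hours at 37 °C before ATP read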); conditions: qHTS
In short: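 Seed 5000 Jurkat E6-1 cells/well; add compound; incubate 40 hr at 37 °C; add CellTiter-Glo; wait 20 min at room temperature; read luminescence. Fit concentration-response with Hill equation for AC50.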

[3] = Cell Viability - Hek293 (AID 427;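 active means compounds whose dose-response curve shows a full or clear partial loss of cell viability, called from curve shape rather than a numeric limit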;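 further: potency means the concentration at half of the fitted maximal effect; cells exposed to compound for 40 hours at 37 °C before reading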); conditions: qHTS
In short: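 qHTS, human embryonic kidney (adenovirus-transformed) cells; 40 hr cpd, 37 °C; CellTiter-Glo ATP luminescence. Norm: DMSO = 0, 100 uM tamoxifen = 100% inhibition. Hill-fit AC50.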

[4] = Cell Viability - HepG2 (AID 433; calls by dose curve;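 further: potency means the concentration at half of the fitted maximal effect; cells exposed to compound for 40 hours; potency for ATP loss meaning cytotoxicity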); conditions: qHTS
In short: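 Cytotoxicity read as ATP loss (CellTiter-Glo luminescence) after 40 hr compound exposure of HepG2, 1500 cells/well, 37 °C. AC50 by Hill equation; 0% set by DMSO, 100% inhibition by 100 uM tamoxifen.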

[5] = Cell Viability - MRC5 (AID 434; calls by dose curve;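 further: potency means the concentration at half of the fitted maximal effect; cells exposed to compound for 40 hours at 37 °C; potency reflects cytotoxicity seen as loss of intracellular ATP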); conditions: MRC5 lung fibroblast viability, qHTS
In short: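 MRC5 normal human lung fibroblasts (1500/well) were treated with compounds for 40 hr at 37 °C in complete medium, and viable cells were measured as intracellular ATP by CellTiter-Glo luminescence. AC50 came from Hill fits, normalized to DMSO and 100 uM tamoxifen.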

[6] = Cell Viability - SK-N-SH (AID 435; calls by dose curve; further: potency means the concentration at half of the fitted maximal effect); conditions: SK-N-SH neuroblastoma cell viability qHTS
In short: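 qHTS cytotoxicity: CellTiter-Glo ATP luminescence after 40 h compound exposure of human neuroblastoma SK-N-SH cells at 37 °C. AC50 derived by Hill-equation fitting, with DMSO as basal and 100 uM tamoxifen as full inhibition.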

[7] = target: Mitogen-activated protein kinase 10 (Mus musculus) (UniProt Q61831); test: JNK3 AlphaScreen Assay (AID 530; active means well fitted curve in either direction with a large enough effect, not every such curve was filed as active;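 further: kinase came from lysate of stimulated human HepG2 cells; signal reports phosphorylation of biotinylated GST-cJun 1-79 at Ser73 with 10 µM ATP; on the % scale 0 is the no-effect control and ±100 the full control effect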); conditions: JNK3 lysate, c-Jun phosphorylation; series mostly up to 57.1 µM
In short: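 JNK3 came from HepG2 lysates pre-activated with IL-1beta and TNF-alpha and phosphorylated biotinylated GST-cJun (1-79) at 10 uM ATP, pH 7.6, room temperature. Compounds were titrated. AlphaScreen signal used anti-phospho-cJun (Ser73) antibody.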

[8] = Cell Viability - N2a (AID 540); conditions: N2a mouse neuroblastoma cell viability; activity change, negative = cytotoxicity: at 92.2 µM (top of the series);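 further: plate controls were DMSO alone for no effect and tamoxifen control for full effect; nearly all actives have a fitted effect of over 45% in size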
In short: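 First, 1500 N2a cells per well incubate 5 hr at 37 °C; next, compounds are added and incubated 40 hr at 37 °C; finally CellTiter-Glo is added and luminescence read after 20 min, with AC50 derived by Hill modeling.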

[9] = Cell Viability - NIH 3T3 (AID 541); conditions: NIH 3T3 cell viability, qHTS; activity change, negative = cytotoxicity: at 92.2 µM (top of the series);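 further: cells exposed to compound for 40 hours; plate controls were DMSO alone for no effect and tamoxifen positive control for full effect; nearly all actives have a fitted effect of over 25% in size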
In short: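 AC50 values reflect concentration-dependent loss of intracellular ATP in NIH 3T3 cells after 40 hr treatment in complete culture medium, quantified by luciferase-based luminescence.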

[10] = Cell Viability - HUV-EC-C (AID 542); conditions: HUV-EC-C endothelial cell viability, qHTS; series mostly up to 92.2 µM;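 further: cells exposed to compound for 40 hours; on the % scale 0 is the no-effect control and ±100 the full control effect; nearly all actives have a fitted effect of over 35% in size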
In short: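 Decrease in cellular ATP, quantified by luciferase luminescence, reflects toxicity in normal human vascular endothelial HUV-EC-C cells given compound for 40 hr in complete culture medium. Values are AC50s from concentration-response curves.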

[11] = Cell Viability - H-4-II-E (AID 543); conditions: H-4-II-E rat hepatoma viability; series mostly up to 92.2 µM;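 further: cells exposed to compound for 40 hours; on the % scale 0 is the no-effect control and ±100 the full control effect; nearly all actives have a fitted effect of over 35% in size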
In short: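 Here, cytotoxicity is measured in the rat hepatoma line H-4-II-E as loss of intracellular ATP after 40 hr compound treatment, detected by luciferase luminescence.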

[12] = Cell Viability - SH-SY5Y (AID 544); conditions: SH-SY5Y neuroblastoma cell viability; viability change, negative = cytotoxic: at 92.2 µM (top of the series);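 further: cells exposed to compound for 40 hours; nearly all actives have a fitted effect of over 55% in size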
In short: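 Cytotoxicity is scored as a concentration-dependent fall in intracellular ATP in human SH-SY5Y cells treated 40 hr in complete culture medium. Potency is expressed as AC50 from a Hill equation fit.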

[13] = Cell Viability - Renal Proximal Tubule (AID 545); conditions: renal proximal tubule cells viability, primary cells of rat origin; series mostly up to 91.7 µM;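 further: cells exposed to compound for 40 hours; nearly all actives have a fitted effect of over 40% in size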
In short: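 Viability taken as intracellular ATP (CellTiter-Glo luminescence) after 40 hr, 37 °C compound treatment of primary proximal tubule cells from rat kidney, 1000 cells/well; Hill-equation fits of qHTS concentration-response data gave AC50.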

[14] = Cellular Toxicity (caspase-3) HepG2 (AID 654); conditions: HepG2 caspase-3 activation, luminescence; series mostly up to 92.2 µM;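 further: cells exposed to compound for 16 hours before reading; 0% = DMSO alone and 100% = caspase signal from 100 µM tamoxifen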
In short: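 qHTS, HepG2, 1500 cells/well, complete medium; cpd 16 h 37 °C; Caspase-Glo 3/7, 20 min RT; lum. Norm: DMSO vs 100 uM tamoxifen; AC50 Hill fit.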

[15] = Cellular Toxicity (caspase-3) Jurkat (AID 655); conditions: Jurkat caspase-3 activation, luminescence; caspase-3 activation: at 92.2 µM (top of the series), DMSO = 0%, tamoxifen = 100%;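 further: cells exposed to compound for 16 h at 37 °C before reading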
In short: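 Luminescent Caspase-Glo 3/7 read-out (20 min, room temperature) after 16 h compound treatment at 37 C of 5000 Jurkat cells per well. AC50 derived by Hill-equation fitting, scaled between DMSO basal and 100 uM tamoxifen stimulation.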

[16] = Cellular Toxicity (caspase-3) BJ (AID 658); conditions: BJ fibroblasts, luminescence, normalized: DMSO 0%, staurosporine 100%; series mostly up to 91.7 µM
In short: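 Luminescent aminoluciferin-substrate cleavage reports caspase 3/7 activity in normal human BJ fibroblasts after 16 hr compound exposure at 37 °C. Normalized to DMSO (basal) and 10 uM staurosporine (100%); AC50 from Hill fit of concentration-response.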

[17] = Cellular Toxicity (caspase-3) MRC-5 (AID 659); conditions: MRC-5 cells, luminescence, normalized: DMSO 0%, 10 µM staurosporine 100%; series mostly up to 91.7 µM
In short: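 Luminescence from caspase-cleaved aminoluciferin substrate (Caspase-Glo 3/7, 1 hr RT) reports caspase 3/7 activity in MRC-5 lung fibroblasts after 16 hr compound exposure. Normalized to DMSO basal and 10 uM staurosporine as 100%; AC50 from Hill fits.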

[18] = Cellular Toxicity (caspase-3) HUV-EC-C (AID 656); conditions: HUV-EC-C cells, caspase-3 activation (apoptosis), vehicle = 0, 100 µM tamoxifen = 100%; series mostly up to 92.2 µM
In short: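 Luminescent Caspase-Glo 3/7 readout after 16 h, 37 °C compound exposure of HUV-EC-C endothelial cells, 1000 per well, complete medium. AC50 derived by Hill fitting, with DMSO as baseline and 100 uM tamoxifen as full activation.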

[19] = Cellular Toxicity (caspase-3) SHSY5Y (AID 657); conditions: SH-SY5Y caspase-3 activation, DMSO zero, 10 µM staurosporine = 100%; series mostly up to 91.7 µM
In short: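 Luminescent Caspase-Glo 3/7 read-out, 1 hr room temperature, follows 16 hours of compound treatment of SH-SY5Y cells at 37 °C. Normalization: DMSO basal, 10 uM staurosporine as 100%; AC50 values from Hill-equation concentration-response fits.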

[20] = Cell Viability - Mesenchymal (AID 546); conditions: mesenchymal cells viability, qHTS; series mostly up to 91.7 µM;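 further: cells exposed to compound for 40 hours before reading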
In short: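 Normal human renal glomerulus-derived kidney mesenchymal cells, 1000 per well in complete medium, were treated with compounds for 40 hr at 37 °C. Viability was read as intracellular ATP by CellTiter-Glo luminescence; AC50 values came from Hill-equation fits of qHTS concentration-response data.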

C=C(C)C(=O)OCCCCCC
inactive: Potency [1] > 92 µM | Potency [2] > 92 µM | Potency [3] > 92 µM | Potency [4] > 92 µM | Potency [5] > 92 µM | Potency [6] > 92 µM | outcome [7] | activity change, negative = cytotoxicity [8] -2.36% | Potency [9] | Potency [10] | Potency [11] | Potency [12] | Potency [13] | Potency [14] | caspase-3 activation [15] 2.29% | outcome [16] | outcome [17]

Cc1ccc2ncccc2c1
inactive: Potency [1] > 92 µM | Potency [2] > 92 µM | Potency [3] > 92 µM | Potency [4] > 92 µM | Potency [5] > 92 µM | Potency [6] > 92 µM | outcome [7] | activity change, negative = cytotoxicity [8] 3.92% | Potency [9] | Potency [10] | Potency [11] | Potency [12] | Potency [13] | Potency [14] | caspase-3 activation [15] 0.555% | outcome [18] | outcome [19] | outcome [16] | outcome [17]

O=Cc1cccc(Br)c1
inactive: Potency [1] > 92 µM | Potency [2] > 92 µM | Potency [3] > 92 µM | Potency [4] > 92 µM | Potency [5] > 92 µM | Potency [6] > 92 µM | outcome [7] | activity change, negative = cytotoxicity [8] 0.0642% | Potency [9] | Potency [10] | Potency [11] | Potency [12] | Potency [13] | Potency [20] | Potency [14] | outcome [18] | outcome [19] | outcome [16]

Nc1cccc2c(=O)[nH][nH]c(=O)c12
inactive: Potency [1] > 92 µM | Potency [2] > 92 µM | Potency [3] > 92 µM | Potency [4] > 92 µM | Potency [5] > 92 µM | Potency [6] > 92 µM | outcome [7] | activity change, negative = cytotoxicity [8] 9.7% | Potency [9] | Potency [10] | Potency [11] | Potency [12] | Potency [13] | Potency [20] | Potency [14] | outcome [18] | outcome [16] | outcome [17]

CC(=O)c1cc(C)oc1C
inactive: Potency [1] > 92 µM | Potency [2] > 92 µM | Potency [3] > 92 µM | Potency [4] > 92 µM | Potency [5] > 92 µM | Potency [6] > 92 µM | outcome [7] | activity change, negative = cytotoxicity [8] -1.61% | Potency [9] | Potency [10] | Potency [11] | Potency [12] | Potency [13] | Potency [20] | Potency [14] | outcome [18] | outcome [19] | outcome [16] | outcome [17]

Nc1cc(S(=O)(=O)O)ccc1O
inactive: Potency [1] > 92 µM | Potency [2] > 92 µM | Potency [3] > 92 µM | Potency [4] > 92 µM | Potency [5] > 92 µM | Potency [6] > 92 µM | outcome [7] | activity change, negative = cytotoxicity [8] -15.5% | Potency [9] | Potency [10] | Potency [11] | Potency [12] | Potency [13] | Potency [20] | Potency [14] | outcome [18] | outcome [19] | outcome [16] | outcome [17]

CCOc1ccccc1N
inactive: Potency [1] > 92 µM | Potency [2] > 92 µM | Potency [3] > 92 µM | Potency [4] > 92 µM | Potency [5] > 92 µM | Potency [6] > 92 µM | outcome [7] | activity change, negative = cytotoxicity [8] 1.87% | Potency [9] | Potency [10] | Potency [11] | Potency [12] | Potency [13] | Potency [20] | Potency [14] | outcome [18] | outcome [19] | outcome [16]

COCCOC(=O)c1ccccc1C(=O)OCCOC
inactive: Potency [1] > 92 µM | Potency [2] > 92 µM | Potency [3] > 92 µM | Potency [4] > 92 µM | Potency [5] > 92 µM | Potency [6] > 92 µM | outcome [7] | activity change, negative = cytotoxicity [8] 4.24% | Potency [9] | Potency [10] | Potency [11] | Potency [12] | Potency [13] | Potency [14] | caspase-3 activation [15] 0.0969% | outcome [18] | outcome [19] | outcome [16] | outcome [17]

O=C(O)c1cccc([N+](=O)[O-])c1
inactive: Potency [1] > 92 µM | Potency [2] > 92 µM | Potency [3] > 92 µM | Potency [4] > 92 µM | Potency [5] > 92 µM | Potency [6] > 92 µM | outcome [7] | activity change, negative = cytotoxicity [8] -0.379% | Potency [9] | Potency [10] | Potency [11] | Potency [12] | Potency [20] | Potency [14] | caspase-3 activation [15] 0.351% | outcome [18] | outcome [19] | outcome [16] | outcome [17]

O=C(O)CN(CC(=O)O)CC(=O)O
inactive: Potency [1] > 92 µM | Potency [2] > 92 µM | Potency [3] > 92 µM | Potency [4] > 92 µM | Potency [5] > 92 µM | Potency [6] > 92 µM | outcome [7] | activity change, negative = cytotoxicity [8] -5.01% | Potency [9] | Potency [10] | Potency [11] | Potency [12] | Potency [20] | Potency [14] | caspase-3 activation [15] 1.43% | outcome [18] | outcome [19] | outcome [16] | outcome [17]

CC(C)(C)c1ccc(OCC2CO2)cc1 (centres undefined)
inactive: Potency [1] > 92 µM | Potency [2] > 92 µM | Potency [3] > 92 µM | Potency [4] > 92 µM | Potency [5] > 92 µM | Potency [6] > 92 µM | outcome [7] | activity change, negative = cytotoxicity [8] -14.9% | Potency [9] | Potency [10] | Potency [11] | Potency [12] | Potency [13] | Potency [20] | Potency [14] | outcome [16] | outcome [17]

O=C(O)c1cccc(Cl)c1Cl
inactive: Potency [1] > 92 µM | Potency [2] > 92 µM | Potency [3] > 92 µM | Potency [4] > 92 µM | Potency [5] > 92 µM | Potency [6] > 92 µM | outcome [7] | activity change, negative = cytotoxicity [8] -7.38% | Potency [9] | Potency [10] | Potency [11] | Potency [12] | Potency [13] | Potency [20] | Potency [14] | caspase-3 activation [15] 0.107% | outcome [17]
